In the library only some 3.5% were active in any assay of this set; here they are far more common.
BoNT-F LC inh = inhibitors of Botulinum neurotoxin F light chain protease; Multiplex microsphere protease cleavage assay, flow cytometry; actives 0.22% (n = 360,000); inhibition, % at 10 µM; AID 588497; in the data active = inhibition above about 35%, passing the limit was not always enough; inconclusive = no clear call, values can overlap the other calls
Anthrax LF prot = inhibitors of Bacillus anthracis lethal factor protease; P15917; multiplex microsphere protease cleavage assay, LF; inhibition, % at 10 µM; actives 0.12% (n = 360,000); AID 588501
BoNT A protease = inhibitors of Botulinum neurotoxin A light chain protease; actives 0.17% (n = 360,000); inhibition, % at 10 µM; multiplex microsphere protease substrate cleavage, flow cytometry; AID 588499
Bead autofluor = flagged as autofluorescent in microsphere protease counterscreen; compound autofluorescence counterscreen, microsphere flow cytometry; active compounds read high; fluorescence intensity (concentration not given with the values); actives 3.1% (n = 360,000); AID 624483; in the data active = fluorescence intensity above about 16000; inconclusive = no clear call, values can overlap the other calls
Each line names hits and unclear results; the compound was inactive in the other large screens. Rule as the data show it, unless noted: active = inhibition above about 30%; inconclusive = no clear call, values can overlap the other calls; inactive = below that.

CS(=O)(=O)Nc1ccc(S(=O)(=O)N2CCCCCC2)cc1	none
COc1ccccc1Nc1nc2ccc(C)cc2cc1C#N	Bead autofluor inconclusive
Cc1ccc(NC2=NC(c3ccc(C)cc3)n3c(nc(C)cc3=O)N2)cc1 (configuration not stated)	Bead autofluor 23058
COc1ccc(S(=O)(=O)N2CCC(C(=O)NCC3CC3)CC2)cc1	none
CC/C(=N\NC(N)=O)c1c(O)[nH]c(=O)[nH]c1=O	BoNT-F LC inh inconclusive, Bead autofluor inconclusive
CCC(=O)N1N=C(c2ccccc2)CC1c1ccc([N+](=O)[O-])cc1 (configuration not stated)	none
O=C(Cn1cnc2ccccc21)NCCCN1CCOCC1	Bead autofluor 24254
COc1cc(-c2cnc3c(NC(C)=O)cc(-c4ccccc4CN(C)C)cn23)cc(OC)c1OC	none
CC(C)(C)c1ccc(OCC(=O)O/N=C(\N)c2ccncc2)cc1	none
N#C/C(=C\c1ccc2c(c1)OCCO2)C(=O)NC1CCCCC1	none
Cc1ccc(C)c(NC(=O)CSc2nnc([C@@H](N)Cc3c[nH]c4ccccc34)o2)c1	Bead autofluor 24677
CC(=O)Nc1sc2c(c1C#N)CCCCC2	BoNT A protease inconclusive, Bead autofluor 23128
CCc1c(C)sc(NC(=O)c2cc(-c3cc(OC)ccc3OC)on2)c1C#N	Bead autofluor 21969
Cc1nc2nc(-c3cccnc3)[nH]n2c(=O)c1Cc1ccccc1	Bead autofluor 20663
O=C1NC(=O)C2(CCCCC2)N1	none
CCC(NC(=O)OC(C)(C)C)C(=O)Oc1cc(C)cc2oc(=O)c3c(c12)CCC3 (configuration not stated)	Bead autofluor 20994
Cc1nc(NC(=O)/C=C/c2ccccc2)sc1C(=O)Nc1ccc(Cl)cc1	Bead autofluor 23690
Cc1ccc(-n2sc3ccccc3c2=O)cc1S(=O)(=O)N1CCCCC1	BoNT A protease 32
CC(C)(C)S(=O)N1Cc2cc(C(=O)N3CCc4ccccc4C3)nc(-c3cccc(-c4ccncc4)c3)c2[C@H]1CCO (some centres not stated)	none
CCn1c(C)c(C(C)=O)c(N2CCN(C(c3ccccc3)c3ccccc3)CC2)nc1=S	none
Cc1ccc(C(=O)Nc2nccs2)s1	none
COC(=O)c1ccc2nc(-c3ccc(C#N)cc3)c(Cc3cccc(Cl)c3)n2c1	none
CC(=NCc1ccco1)c1c(O)n(C)c(=O)n(C)c1=O	Bead autofluor 21713
Cc1ccc(NC(=O)NC2C(NC(=O)Nc3ccc(C)cc3)N(C)C(=O)N2C)cc1 (configuration not stated)	BoNT A protease inconclusive, Bead autofluor 18428
N#Cc1ccc(CSc2nnc(-c3ccccn3)n2-c2ccccc2)cc1	none
CCCCCOc1ccc(NC(=O)C2OC3OC(C)(C)OC3C3OC(C)(C)OC23)cc1 (configuration not stated)	none
COc1ccc(/C=C/C(=O)c2ccc[nH]2)cc1OC	Bead autofluor 16560
CCn1c(SCC(=O)N(C)c2c(N)n(Cc3ccccc3)c(=O)[nH]c2=O)nnc1-c1cccs1	none
Cc1ccc(NC(C#N)c2ccccc2OCc2ccccc2)cc1 (configuration not stated)	BoNT A protease inconclusive, Bead autofluor 23322
Cc1cc(OC(=O)CCNC(=O)OC(C)(C)C)c2c3c(c(=O)oc2c1)CCC3	Bead autofluor 22958
O=C(NCCCN1CCOCC1)c1ccc(Br)s1	none
COc1cccc(-c2nc(CS(=O)CC(=O)NCCCOC(C)C)c(C)o2)c1 (configuration not stated)	Bead autofluor 21012
NNC(=O)c1nn(-c2ccc(Cl)cc2)ccc1=O	BoNT A protease inconclusive, Bead autofluor 23538
COc1ccc(/C=C/C(=O)c2ccc[nH]2)c(OC)c1OC	none
Cc1oc(-c2ccccc2F)nc1CSCC(=O)NC1CC1	none
O=C(COC(=O)c1ccccn1)c1ccc([N+](=O)[O-])cc1	none
CC(=NCCCn1ccnc1)c1c(O)n(C)c(=O)n(C)c1=O	Bead autofluor 19563
CN(Cc1ccccc1)C(=O)C1(C)CCN1C(=O)Cc1ccc(Cl)cc1Cl (configuration not stated)	none
CC(C)C[C@H]1CN(CCCC[C@H]2CNC(=O)C(=O)N2CCc2ccc(O)cc2)C(=O)C(=O)N1CCc1ccccc1	none
O=C(Nc1c(Cl)cc2c(c1Cl)Cc1cc([N+](=O)[O-])ccc1-2)C(Cl)Cl	none
COc1ccc([C@@H]2[C@H]3C(=O)N(c4cccc(C(F)(F)F)c4)C(=O)[C@H]3ON2C)cc1	Bead autofluor 21509
O=C(Cn1nc(C(F)(F)F)c2c1CCCC2)NC1CCCC1	Bead autofluor 23402
COc1ccc(-c2cnc3c(-c4ccc(F)cc4)cnn3c2N)cc1	none
Cc1nc(SCC(=O)c2ccc(F)cc2)n[nH]1	Bead autofluor 21307
CCOC(=O)Cc1cc(=O)[nH]c(/N=C(\N)Nc2ccc(C)cc2C)n1	Bead autofluor 23280
COc1ccc(CCNC(=O)c2nnc(Cc3c(F)cccc3Cl)o2)cc1OC	none
COc1ccc(CC(=O)Nc2ccc(-c3noc(-c4ccccc4OC)n3)cc2)cc1	BoNT A protease inconclusive, Bead autofluor 22431
COc1cccc(N=c2oc3ccccc3cc2-c2nc3ccccc3[nH]2)c1	BoNT-F LC inh 54, Bead autofluor inconclusive
COc1ccc2[nH]c3c(=O)n(CCCCC(=O)NCCN4CCCC4)c(=S)[nH]c3c2c1	Bead autofluor 17189
Cc1ccc(OCc2nnc(SCC(N)=O)n2N)cc1	none
CCN1CCN(C(=O)c2cn(CCOC)c(=O)c3c2c2ccccc2n3C)CC1	Bead autofluor 21067
Cc1cc(Cl)ccc1OC(C)c1nnc(N)s1 (configuration not stated)	Bead autofluor 16493
Cc1ccccc1S(=O)(=O)NC(=O)C1(C)CCN1C(=O)CC1CCCC1 (configuration not stated)	none
CN1OC[C@@H]2CN(Cc3ccc4c(c3)OCO4)[C@H](c3ccc(N4CCCCC4)cc3)C[C@@H]21	Bead autofluor 23460
CC1(C(=O)NC2CCCCCC2)CCN1C(=O)Cc1ccc(-c2ccccc2)cc1 (configuration not stated)	none
CC1(C)CC(=O)C2=C(C1)OC(N)=C(C#N)C2C1CC=CCC1 (configuration not stated)	Bead autofluor 22645
O=C(OCC(=O)c1c[nH]c2ccccc12)c1ccc(F)c(S(=O)(=O)N2CCOCC2)c1	none
O=C1C=C(Nc2ccc(O)cc2)CC(c2ccco2)C1 (configuration not stated)	BoNT A protease inconclusive, Bead autofluor 23693
CCOC(=O)Cn1c(S(=O)(=O)Cc2ccc(F)cc2)nc(-c2ccccc2)c1-c1ccccc1	BoNT A protease inconclusive, Bead autofluor 16161
O=C1c2[nH]nc(-c3ccccc3O)c2C(c2cccc(Cl)c2)N1CC1CCCO1 (configuration not stated)	Bead autofluor 22113
Cc1cc2ncn(/N=C/c3ccc([N+](=O)[O-])s3)c2cc1C	BoNT A protease 44
